Test results as given in PubChem BioAssay AID588477 (NMMLSC, 2011).
The source made the active and inactive calls.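 Rule for the calls: active = valid curve fit with half-effect dose at most 10 µM and total binding change across doses of 30 points or more; inactive = the rest.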

Assay: inhibitors of Bodipy-GTP binding across eight GTPases, SAR follow-up, selectivity assay for Cdc42 probe extension project, biochemical, round 1 SAR, Mg buffer, multiplex flow cytometry (AID 588477)
Conditions: GST-GTPase beads, Rac constitutively active; series mostly up to 100 µM; percent response (remaining binding): at the top concentration

| SMILES | outcome | percent response (remaining binding) |
| --- | --- | --- |
| O=C(C#Cc1ccccc1)c1cccc([N+](=O)[O-])c1 | inactive |  |
| NS(=O)(=O)c1ccc(N2N=C(c3ccccc3)CC2c2ccccc2)cc1 (stereo not drawn) |  | 89.5% (inactive) |
| COc1ccc(C2CC(c3ccccc3)=NN2c2ccc(S(N)(=O)=O)cc2)cc1 (stereo not drawn) |  | 87.9% (inactive) |
